Laboratory results as given in PubChem BioAssay.
Active and inactive are the calls of the source.

Legend:
[1] = small molecules captured by biotinylated probe aFSTL3 – biochemical, small-molecule microarray, fluorescence 635/667, stem cell growth factor project, primary screen (AID 1064); conditions: higher = more signal;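 further: measures binding of the biotinylated anti-FSTL3 antibody to printed compounds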
[2] = binders from COS7 lysate, DM2A8 probe, primary screen, torsin A project, cell lysate, small-molecule microarray, fluorescence 635/667 (AID 1065); conditions: higher = more signal, COS7 lysate expressing mutant human TOR1A
[3] = small molecules captured by biotinylated probe aFGF2 – biochemical, small-molecule microarray, fluorescence 635/667, stem cell growth factor project, primary screen (AID 1067); conditions: higher = more signal;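 further: measures binding of biotinylated aFGF2 protein to printed compounds on slides; z-score merges feature fluorescence and signal-to-noise across triplicate slides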
[4] = small molecules captured by biotinylated probe aFGF10 – biochemical, small-molecule microarray, fluorescence 635/667, stem cell growth factor project, primary screen (AID 1071); conditions: higher = more signal;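 further: score merges 667 nm spot intensity and signal to noise from triplicate slides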
[5] = target: Neurogenic locus notch homolog protein 2 (Homo sapiens) (UniProt Q04721); assay: small molecules binding Notch2 protein – biochemical, small-molecule microarray, 635 nm fluorescence, stem cell growth factors, primary screen (AID 1073); conditions: higher = more signal
[6] = target: Pro-neuregulin-1, membrane-bound isoform (Homo sapiens) (UniProt Q02297); assay: small molecules binding neuregulin-1 protein – biochemical, small-molecule microarray, fluorescence 635/667, psychiatric disease protein project, primary screen (AID 1075); conditions: NRG1 binding, 635 nm fluorescence, higher = more signal;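 further: score combines 667 nm spot fluorescence with signal to noise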
[7] = tested on: Neuregulin-1 EGF-like domain; assay: small molecules binding NRG1 EGF domain – biochemical, small-molecule microarray, 635 nm fluorescence, primary screen (AID 1081); conditions: higher = more signal;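 further: binding of the protein to compounds printed on small-molecule microarray slides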
[8] = FRG1 expression reporter modulators in myotubes – cell-based, C2C12 myotubes, firefly/Renilla luciferase, luminescence, FRG1 inhibition for FSHD, primary screen (AID 1084); conditions: FRG1 promoter luciferase, higher = more signal, called active from +8 up or from −8 down
[9] = small molecules captured by biotinylated probe aFST – biochemical, small-molecule microarray, fluorescence 635/667, stem cell growth factor project, primary screen (AID 1086); conditions: higher = more signal;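 further: score merges 667 nm fluorescence with signal-to-noise of each printed compound spot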
[10] = binders of probe aHhip on microarray, primary screen, stem cell growth factor project, biochemical, small-molecule microarray, fluorescence 635/667 (AID 1087); conditions: higher = more signal;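 further: score merges spot fluorescence at 667nm with spot signal to noise ratio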
[11] = tested on: PRMT1 (protein arginine N-methyltransferase 1); assay: small molecules binding arginine methyltransferase PRMT1 – biochemical, small-molecule microarray, 635 nm fluorescence, primary screen (AID 1088); conditions: higher = more signal;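 further: binding of Prmt1 protein to compounds spotted on small-molecule microarray slides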
[12] = growth effects on S. cerevisiae YJM789 – YJM789 clinical isolate, OD600, 24 h, basal, primary screen (AID 1089); conditions: higher = more signal, called active from +8 up or from −8 down;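 further: growth of clinical yeast isolate S. cerevisiae YJM 789 seeded 1000 cells per well; test concentration not given here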
[13] = S. pombe growth modifiers, basal conditions – strain 972, OD600, 24 h, no modulator, primary screen (AID 1090);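 further: basal condition with compound alone and no growth modifier present; test concentration not given here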; conditions: S. pombe 972 growth, higher = more signal, called active from +8 up or from −8 down
[14] = budding yeast growth modifiers under rapamycin – strain BY4716, OD600, 96 h, primary screen (AID 1091); further: test concentration not given here; conditions: S. cerevisiae BY4716 + rapamycin, higher = more signal, called active from +8 up or from −8 down
[15] = target: Torsin-1A-interacting protein 2 (Homo sapiens) (UniProt Q8NFQ8); assay: small molecules binding lysate-expressed LULL1 – cell lysate, human LULL1 lysate, 635/667 nm fluorescence, primary screen (AID 1092); conditions: small-molecule microarray, hLULL1 lysate binding, 635 nm fluorescence; higher = more signal;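 further: probe is lysate of COS7 cells overexpressing human LULL1; score merges per-feature 667 nm fluorescence with signal-to-noise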
[16] = optical density change of DRC41 E. coli – strain DRC41, OD650, 24 h, E. coli filamentation project, primary screen (AID 1093);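 further: MC1000 strain lacking acrAB efflux and sulA so SOS filamentation is blocked; test concentration not given here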; conditions: E. coli DRC41 growth, higher = more signal, called active from +8 up or from −8 down
[17] = probe aLefty2 binding to arrayed compounds – biochemical, biotinylated probe, 635/667 nm fluorescence, primary screen (AID 1094); conditions: small-molecule microarray, higher = more signal;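 further: score merges spot fluorescence near 667 nm with spot signal-to-noise ratio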
[18] = tested on: Noggin (protein binding on small-molecule microarray); assay: small molecules binding Noggin protein – biochemical, 635/667 nm fluorescence, primary screen (AID 1095); conditions: 635 nm fluorescence, higher = more signal;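 further: score merges 667 nm feature fluorescence with signal to noise over triplicate slides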
[19] = target: Neurogenic locus notch homolog protein 3 (Homo sapiens) (UniProt Q9UM47); assay: small molecules binding NOTCH3 protein – biochemical, 635/667 nm fluorescence, primary screen (AID 1096); conditions: small-molecule microarray, 635 nm fluorescence, higher = more signal
[20] = probe aEGFR binding to arrayed compounds – biochemical, biotinylated probe, 635/667 nm fluorescence, primary screen (AID 1097); conditions: small-molecule microarray, higher = more signal;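 further: probe is a biotinylated anti-EGFR antibody binding compounds printed on slides; score combines fluorescence near 667 nm and signal to noise of each spot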

Chain of Neurogenic locus notch homolog protein 2 (Homo sapiens) (Q04721 whole entry, looked up, canonical isoform): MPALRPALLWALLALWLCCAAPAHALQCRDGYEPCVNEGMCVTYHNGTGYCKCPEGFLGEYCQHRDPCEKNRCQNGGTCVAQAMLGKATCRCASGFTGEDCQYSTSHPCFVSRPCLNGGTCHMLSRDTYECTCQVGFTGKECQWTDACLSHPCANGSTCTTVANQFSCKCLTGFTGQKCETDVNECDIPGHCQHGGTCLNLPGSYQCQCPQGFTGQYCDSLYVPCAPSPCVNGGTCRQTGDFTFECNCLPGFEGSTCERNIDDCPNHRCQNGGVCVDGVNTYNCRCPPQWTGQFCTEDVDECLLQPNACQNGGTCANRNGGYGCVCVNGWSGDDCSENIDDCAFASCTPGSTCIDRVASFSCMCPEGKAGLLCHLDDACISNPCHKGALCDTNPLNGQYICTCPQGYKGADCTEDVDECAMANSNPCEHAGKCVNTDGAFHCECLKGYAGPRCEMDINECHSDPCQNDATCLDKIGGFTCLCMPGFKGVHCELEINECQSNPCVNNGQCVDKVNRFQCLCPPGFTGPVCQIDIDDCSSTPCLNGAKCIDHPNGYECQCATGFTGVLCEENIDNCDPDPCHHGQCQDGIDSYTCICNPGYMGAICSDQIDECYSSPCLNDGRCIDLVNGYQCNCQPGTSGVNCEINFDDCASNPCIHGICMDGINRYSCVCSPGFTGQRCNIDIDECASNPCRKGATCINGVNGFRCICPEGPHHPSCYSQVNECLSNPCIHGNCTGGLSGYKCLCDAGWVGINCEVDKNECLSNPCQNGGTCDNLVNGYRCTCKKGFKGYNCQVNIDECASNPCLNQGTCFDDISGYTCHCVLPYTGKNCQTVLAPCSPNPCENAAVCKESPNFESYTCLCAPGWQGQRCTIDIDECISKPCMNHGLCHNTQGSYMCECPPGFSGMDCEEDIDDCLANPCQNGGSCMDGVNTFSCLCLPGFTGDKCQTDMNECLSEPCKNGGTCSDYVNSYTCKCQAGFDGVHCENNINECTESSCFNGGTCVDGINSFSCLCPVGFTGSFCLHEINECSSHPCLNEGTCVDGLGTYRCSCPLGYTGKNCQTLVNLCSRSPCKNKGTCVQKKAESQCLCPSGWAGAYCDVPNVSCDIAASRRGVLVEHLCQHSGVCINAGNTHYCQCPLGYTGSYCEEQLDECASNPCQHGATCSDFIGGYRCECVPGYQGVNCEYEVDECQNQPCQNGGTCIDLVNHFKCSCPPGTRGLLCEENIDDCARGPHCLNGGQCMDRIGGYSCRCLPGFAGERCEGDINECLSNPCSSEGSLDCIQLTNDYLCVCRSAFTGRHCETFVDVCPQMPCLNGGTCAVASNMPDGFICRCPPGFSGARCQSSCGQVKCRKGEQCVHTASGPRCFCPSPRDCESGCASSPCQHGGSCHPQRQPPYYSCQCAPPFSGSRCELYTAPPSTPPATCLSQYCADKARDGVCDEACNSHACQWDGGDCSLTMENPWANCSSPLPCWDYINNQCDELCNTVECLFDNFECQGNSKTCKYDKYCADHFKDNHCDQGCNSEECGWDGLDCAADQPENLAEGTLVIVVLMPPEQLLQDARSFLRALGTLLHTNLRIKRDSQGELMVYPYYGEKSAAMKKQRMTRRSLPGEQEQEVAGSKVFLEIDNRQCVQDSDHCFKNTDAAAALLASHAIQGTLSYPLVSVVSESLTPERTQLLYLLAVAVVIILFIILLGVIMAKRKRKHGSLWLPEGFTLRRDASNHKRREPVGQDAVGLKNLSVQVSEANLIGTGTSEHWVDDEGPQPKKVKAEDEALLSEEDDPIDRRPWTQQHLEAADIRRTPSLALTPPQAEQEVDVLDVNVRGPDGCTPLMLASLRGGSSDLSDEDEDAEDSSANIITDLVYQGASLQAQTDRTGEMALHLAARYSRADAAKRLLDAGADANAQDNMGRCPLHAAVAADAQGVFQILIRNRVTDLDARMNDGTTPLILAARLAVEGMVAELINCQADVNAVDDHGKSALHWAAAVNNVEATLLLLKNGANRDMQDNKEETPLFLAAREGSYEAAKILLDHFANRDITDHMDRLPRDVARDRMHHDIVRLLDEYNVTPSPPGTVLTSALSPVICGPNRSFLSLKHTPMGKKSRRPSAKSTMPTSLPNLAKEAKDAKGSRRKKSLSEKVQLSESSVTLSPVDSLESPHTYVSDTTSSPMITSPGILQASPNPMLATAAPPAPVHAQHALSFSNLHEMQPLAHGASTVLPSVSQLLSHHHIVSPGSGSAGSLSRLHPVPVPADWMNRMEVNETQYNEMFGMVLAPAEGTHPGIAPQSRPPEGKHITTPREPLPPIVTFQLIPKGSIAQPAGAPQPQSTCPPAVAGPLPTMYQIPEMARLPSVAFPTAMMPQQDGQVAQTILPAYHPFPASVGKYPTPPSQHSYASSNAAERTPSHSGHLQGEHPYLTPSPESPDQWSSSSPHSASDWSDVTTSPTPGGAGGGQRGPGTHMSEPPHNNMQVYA
Chain of Pro-neuregulin-1, membrane-bound isoform (Homo sapiens) (Q02297 whole entry, looked up, the tested form may be a part, canonical isoform): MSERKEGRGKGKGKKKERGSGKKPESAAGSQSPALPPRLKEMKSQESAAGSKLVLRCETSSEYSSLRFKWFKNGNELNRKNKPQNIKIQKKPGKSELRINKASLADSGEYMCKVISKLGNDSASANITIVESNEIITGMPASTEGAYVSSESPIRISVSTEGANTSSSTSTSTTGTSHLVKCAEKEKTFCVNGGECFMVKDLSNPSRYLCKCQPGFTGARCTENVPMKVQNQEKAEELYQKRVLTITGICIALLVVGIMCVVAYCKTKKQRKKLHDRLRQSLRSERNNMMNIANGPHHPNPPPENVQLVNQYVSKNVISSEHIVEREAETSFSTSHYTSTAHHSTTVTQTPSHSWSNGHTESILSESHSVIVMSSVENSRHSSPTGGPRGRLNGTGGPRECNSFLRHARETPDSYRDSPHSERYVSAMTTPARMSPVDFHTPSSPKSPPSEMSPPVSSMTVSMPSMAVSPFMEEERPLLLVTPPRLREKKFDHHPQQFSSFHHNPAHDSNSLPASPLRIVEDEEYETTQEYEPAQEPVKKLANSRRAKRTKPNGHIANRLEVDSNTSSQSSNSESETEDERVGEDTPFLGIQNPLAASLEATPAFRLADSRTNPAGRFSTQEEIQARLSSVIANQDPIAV
Chain of Torsin-1A-interacting protein 2 (Homo sapiens) (Q8NFQ8 whole entry, looked up): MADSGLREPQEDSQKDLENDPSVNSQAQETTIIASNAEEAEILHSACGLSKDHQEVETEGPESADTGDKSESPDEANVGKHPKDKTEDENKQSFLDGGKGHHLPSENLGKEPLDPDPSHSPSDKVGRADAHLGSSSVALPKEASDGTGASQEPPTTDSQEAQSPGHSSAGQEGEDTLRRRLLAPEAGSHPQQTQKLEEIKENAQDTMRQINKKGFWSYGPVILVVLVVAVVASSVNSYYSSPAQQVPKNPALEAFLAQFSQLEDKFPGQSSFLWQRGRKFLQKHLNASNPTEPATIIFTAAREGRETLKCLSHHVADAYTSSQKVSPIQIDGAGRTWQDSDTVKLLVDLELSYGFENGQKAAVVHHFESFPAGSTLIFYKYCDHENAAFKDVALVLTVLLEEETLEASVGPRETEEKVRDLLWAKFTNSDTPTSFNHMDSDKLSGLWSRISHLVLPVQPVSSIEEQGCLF

Structure (SMILES)	composite z-score [1]	composite z-score [2]	composite z-score [3]	composite z-score [4]	composite z-score [5]	composite z-score [6]	composite z-score [7]	z-score [8]	composite z-score [9]	composite z-score [10]	composite z-score [11]	z-score [12]	z-score [13]	z-score [14]	composite z-score [15]	z-score [16]	composite z-score [17]	composite z-score [18]	composite z-score [19]	composite z-score [20]
COCCOC(=O)N1C(=O)[C@@]2(c3cc(C#CC4=CCCCC4)ccc31)[C@H](C(N)=O)[C@H]1C(=O)O[C@H](c3ccccc3)[C@H](c3ccccc3)N1[C@@H]2c1ccccc1OCCO	0.193	0.33	-0.0105	0.999	1.07	1.47	1.34	-0.343 (inactive)	0.306	0.388	1.54	0.908 (inactive)	0.0645 (inactive)	1.99 (inactive)	2.75	-0.0839 (inactive)	-0.0028	0.551	1.11	-0.0056
COc1ccc([Si](C)(C)[C@H]2[C@H](CCO)O[C@@]3(C(=O)N(Cc4cccc(N5C(=O)COc6ccccc65)c4)c4ccccc43)[C@@H]2C)cc1	0.295	0.15	-0.0877	0.126	-0.298	0.727	0.828	-2.07 (inactive)	-0.203	-0.333	0.911	1.5 (inactive)	-0.845 (inactive)	16.8 (active)	0.795	1.98 (inactive)	-0.0021	0.164	0.14	-0.148
CC(C)[Si](C#CCCCC#N)(O[C@H](c1ccccc1)c1cn([C@H](CO)Cc2ccccc2)nn1)C(C)C	-0.436	1.22	-0.168	0.202	0.873	1.44	1.21	-0.325 (inactive)	-0.337	0.0373	0.848	-2.62 (inactive)	-11.3 (active)	-4.64 (inactive)	1.25	1.4 (inactive)	-0.181	0.349	1.02	-0.0843
C=C(/C(=C/C[C@H](OC(C)=O)c1ccccc1OCCO)c1cc(C(=O)OC)ccc1OC)C(C)C	-0.243	-0.415	-0.0222	0.826	-0.0413	0.0648	1.09	-0.976 (inactive)	-0.36	0.126	0.617	0.946 (inactive)	-1.2 (inactive)	-0.376 (inactive)	1.04	1.18 (inactive)	-0.141	0.295	-0.189	0.509
COCCCNC(=O)[C@@]1(Sc2ccc(C)cc2)CC(=O)N(C2CCCCC2)[C@@H]1c1ccc(CO)cc1	0.863	-0.596	0.0019	0.0381	-0.957	-0.113	-0.119	-0.721 (inactive)	-0.37	-0.191	1.08	-0.858 (inactive)	0.478 (inactive)	-0.874 (inactive)	2.96	0.195 (inactive)	0.0977	-0.804	0.0236	-0.221
O=C1O[C@H](c2ccccc2)[C@H](c2ccccc2)N2[C@H]1[C@@H](C(=O)Nc1nc3ccccc3s1)[C@]1(C(=O)Nc3ccccc31)[C@H]2c1ccc(OCCO)cc1	-0.401	0.292	-0.0734	0.452	1.31	1.29	1.11	3.35 (inactive)	0.778	0.0854	1.31	1.48 (inactive)	1.95 (inactive)	3.31 (inactive)	1.96	0.0528 (inactive)	-0.0446	1.5	1.05	0.0162
O=C1C=C(c2ccccc2)C(=O)c2ccc([C@H]3Oc4ccccc4S(=O)(=O)N4CCC[C@@H]34)cc21	-0.292	-0.303	-0.116	-0.0019	-0.405	-0.775	-0.87	2.5 (inactive)	-0.024	0.0659	-0.208	-0.818 (inactive)	-14.9 (active)	0.696 (inactive)	-1.27	1.66 (inactive)	-0.18	-0.144	-0.272	-0.119
NC(=O)N1C(=O)C2C(C1=O)C1C=C(CCCO)C2C(c2cccs2)N1Cc1cccc(OC(F)(F)F)c1 (stereo not given)	-0.206	0.118	-0.0715	0.354	0.009	1.03	0.753	-1.02 (inactive)	0.0646	-0.0994	1.2	-0.367 (inactive)	-1.7 (inactive)	-0.967 (inactive)	1.77	0.56 (inactive)	-0.123	0.329	0.511	0.0625
O=C1O[C@H](c2ccccc2)[C@H](c2ccccc2)N2[C@H]1[C@@H](C(=O)Nc1nc3ccccc3s1)[C@]1(C(=O)Nc3ccc(C#CCCO)cc31)[C@H]2c1ccc(O)cc1	-0.309	0.931	-0.0074	1.01	0.947	1.2	1.27	0.912 (inactive)	0.652	-0.0581	1.55	0.758 (inactive)	0.936 (inactive)	1.14 (inactive)	2.39	-0.672 (inactive)	0.0769	0.744	1.13	0.346
C=C[C@@H](COC(C)=O)N(C(=O)OC(C)(C)C)S(=O)(=O)c1ccc(Br)cc1	0.0095	1.66	-0.0005	0.358	0.401	0.33	1.01	-3.97 (inactive)	0.157	0.157	0.832	-0.152 (inactive)	-1.54 (inactive)	-0.666 (inactive)	0.519	0.411 (inactive)	0.132	0.841	0.782	0.0709
